This is part of a sample that, as a whole, favours compounds with a hit. Of some 83,000 tested, about 20% had one in any assay.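 Plates (96-well) were seeded with cells, treated with compound at one concentration, and incubated for 48 hours before percent growth was determined.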 The source made the active and inactive calls. How the source made its calls: active means growth percent below 10; inactive means the rest.
Key:
Experiment in all cases: NCI-60 one-dose screen, 48 h (100 = growth as untreated, 0 = no growth, -100 = all killed)
Conditions in all cases: 10 µM unless noted
DU-145 prostate = tested on: DU-145 prostate
K-562 leukemia = tested on: K-562 leukemia
MALME-3M melanoma = tested on: MALME-3M melanoma
MDA-MB-231 breast = tested on: MDA-MB-231 breast
RXF 393 renal = tested on: RXF 393 renal
SF-268 CNS = tested on: SF-268 CNS
SF-295 CNS = tested on: SF-295 CNS
SF-539 CNS = tested on: SF-539 CNS
UACC-257 melanoma = tested on: UACC-257 melanoma
M14 melanoma = tested on: M14 melanoma

Measured: growth

N#Cc1c(-c2ccccc2)c(C#N)c2c(C#N)c(N)nn2c1N
inactive: DU-145 prostate 78.6% | MALME-3M melanoma 39.6% | MDA-MB-231 breast 33.6% | RXF 393 renal 69.8% | SF-268 CNS 56.3% | SF-295 CNS 33.4% | SF-539 CNS 37.2% | UACC-257 melanoma 51.1% | M14 melanoma 32.9%
active: K-562 leukemia 6.77%

COP(=O)(OC)c1nnn(-c2cccc([N+](=O)[O-])c2)c1C
inactive: DU-145 prostate 111% | K-562 leukemia 102% | MALME-3M melanoma 105% | MDA-MB-231 breast 113% | RXF 393 renal 118% | SF-268 CNS 98.2% | SF-295 CNS 111% | SF-539 CNS 93.3% | UACC-257 melanoma 105% | M14 melanoma 104%

CCOC(=O)c1c(C)nc2ccccc2c1/C=C/c1ccc(OC)cc1
inactive: DU-145 prostate 93.1% | K-562 leukemia 42% | MALME-3M melanoma 87% | MDA-MB-231 breast 74.6% | RXF 393 renal 91.3% | SF-268 CNS 78% | SF-295 CNS 58.8% | SF-539 CNS 85.3% | UACC-257 melanoma 74% | M14 melanoma 70.5%

C#CC#CC#CC#CC#CC#CC#CC#CC[C@H]1OC[C@H](COC(=O)O[C@@H](C(=O)O[C@H]2C[C@@]3(O)[C@@H](OC(=O)c4ccccc4)[C@@H]4[C@]5(OC(C)=O)CO[C@@H]5C[C@H](O)[C@@]4(C)C(=O)[C@H](OC(C)=O)C(=C2C)C3(C)C)[C@@H](NC(=O)c2ccccc2)c2ccccc2)O1
inactive: DU-145 prostate 45.3% | K-562 leukemia 22.2% | MALME-3M melanoma 56.7% | MDA-MB-231 breast 62.5% | RXF 393 renal 43% | SF-268 CNS 61.7% | SF-295 CNS 44.6% | SF-539 CNS 39.8% | UACC-257 melanoma 70.9% | M14 melanoma 27.5%

CCOC(=O)c1cn2ncnc(Oc3ccc(NC(=O)NC4CC4)c(F)c3)c2c1C
inactive: DU-145 prostate 110% | K-562 leukemia 88.6% | MALME-3M melanoma 107% | MDA-MB-231 breast 99.3% | RXF 393 renal 97.2% | SF-268 CNS 95% | SF-295 CNS 98.5% | SF-539 CNS 85% | UACC-257 melanoma 107% | M14 melanoma 109%

N=c1c2c(=N)n3c(nc2nc2n1-c1ccccc1Sc1ccccc1-2)sc1cc(Cl)ccc13
inactive: DU-145 prostate 32.4% | K-562 leukemia 34.9% | MALME-3M melanoma 12.7% | MDA-MB-231 breast 32.1% | RXF 393 renal 26.5% | SF-268 CNS 38.3% | SF-295 CNS 12.8% | SF-539 CNS 55.4% | M14 melanoma 28.8%
active: UACC-257 melanoma -5.42%

CC(CN)[C@@H]1CC[C@]2(CO)CC[C@]3(C)[C@H](CC[C@@H]4[C@@]5(C)CCC(N)C(C)(C)[C@@H]5CC[C@]43C)[C@@H]12 (stereo not given in full)
inactive: MALME-3M melanoma 74.2% | RXF 393 renal 53.1% | SF-295 CNS 56.9% | SF-539 CNS 42.2% | UACC-257 melanoma 78.1% | M14 melanoma 11.8%
active: DU-145 prostate -87.9% | K-562 leukemia -55.8% | MDA-MB-231 breast -68.5% | SF-268 CNS -60.9%

CNC(=O)c1c(NC(=O)c2ccc(C(C)(C)C)cc2)sc2c(CN(C)C)c(O)ccc12
inactive: DU-145 prostate 24.7% | RXF 393 renal 36.2%
active: K-562 leukemia -29.3% | MALME-3M melanoma -88.9% | MDA-MB-231 breast -44.8% | SF-268 CNS 3.83% | SF-295 CNS -80.6% | SF-539 CNS -71.1% | UACC-257 melanoma -56.4% | M14 melanoma -72.3%

COc1cc2cc(NCc3ccc(OC(F)F)cc3)nc(C)c2cc1OC
inactive: DU-145 prostate 75.8% | K-562 leukemia 34% | MALME-3M melanoma 72.4% | MDA-MB-231 breast 62.6% | RXF 393 renal 67.1% | SF-268 CNS 73.2% | SF-295 CNS 35% | SF-539 CNS 69.1% | UACC-257 melanoma 87.5% | M14 melanoma 63.9%

COc1ccc2c(c1)c(-c1ccc(-c3cn(C)c4ccc(OC)cc34)[nH]1)cn2C
inactive: DU-145 prostate 66.2% | MALME-3M melanoma 30.2% | SF-295 CNS 44.5% | UACC-257 melanoma 87% | M14 melanoma 43.6%
active: K-562 leukemia 0.411% | MDA-MB-231 breast -3.99% | RXF 393 renal -28.5% | SF-268 CNS 9.71% | SF-539 CNS -57.3%

CCC(C)Nc1ccc(NC(C)CC)cc1 (stereo not given)
inactive: DU-145 prostate 109% | K-562 leukemia 54.2% | MALME-3M melanoma 73.4% | MDA-MB-231 breast 82% | RXF 393 renal 81.8% | SF-268 CNS 96.6% | SF-295 CNS 111% | SF-539 CNS 90.7% | UACC-257 melanoma 21.1% | M14 melanoma 98.9%

CC(C)c1ccc(NC(=O)Nc2ccc(NC(=O)c3ccccc3N)cc2)cc1
active: RXF 393 renal -25.1% | SF-295 CNS -27.3%
inactive: DU-145 prostate 79.2% | K-562 leukemia 18.2% | MALME-3M melanoma 72.9% | MDA-MB-231 breast 50.1% | SF-268 CNS 51.8% | SF-539 CNS 30.1% | UACC-257 melanoma 58.6% | M14 melanoma 34%

CCNC(=O)Oc1ccc(/C(=C(/C)Cc2ccc(OC)cc2)c2ccc(OCCN3CCCC3)cc2)cc1
inactive: DU-145 prostate 87.1% | MALME-3M melanoma 80.6% | MDA-MB-231 breast 79.8% | RXF 393 renal 76.3% | SF-268 CNS 78.2% | SF-295 CNS 79.3% | SF-539 CNS 76.8% | UACC-257 melanoma 105%
active: K-562 leukemia 2.41% | M14 melanoma 2.05%

From PubChem BioAssay (NCI)
